Data: PubChem BioAssay AID1851 (National Center for Advancing Translational Sciences (NCATS), 2009)
Values joined by “and” are separate entries in the source; they are usually repeats but may differ in a detail not shown here. Equal values may be shown once. About 5,800 (36%) of roughly 16,000 compounds were called active. Inconclusive results (about 23%) are left out. Calls come from the whole dose curve; as a rule, active = well fitted curve in the direction sought with a large enough effect; inconclusive = small, poorly fitted or top-dose-only effect, or effect the other way; inactive = no such curve, though single readings can be large or run the other way. This is one part of the list. More than one record can exist for a structure, and the calls need not agree.

target: Cytochrome P450 2C19 (Homo sapiens) (UniProt P33261); assay: Cytochrome panel assay with activity outcomes; conditions: recombinant CYP, pro-luciferin dealkylation, luminescence, p450-cyp2c19; series mostly up to 57.1 µM; activity, negative = inhibition: at the top concentration
Sequence (P33261 whole entry, looked up): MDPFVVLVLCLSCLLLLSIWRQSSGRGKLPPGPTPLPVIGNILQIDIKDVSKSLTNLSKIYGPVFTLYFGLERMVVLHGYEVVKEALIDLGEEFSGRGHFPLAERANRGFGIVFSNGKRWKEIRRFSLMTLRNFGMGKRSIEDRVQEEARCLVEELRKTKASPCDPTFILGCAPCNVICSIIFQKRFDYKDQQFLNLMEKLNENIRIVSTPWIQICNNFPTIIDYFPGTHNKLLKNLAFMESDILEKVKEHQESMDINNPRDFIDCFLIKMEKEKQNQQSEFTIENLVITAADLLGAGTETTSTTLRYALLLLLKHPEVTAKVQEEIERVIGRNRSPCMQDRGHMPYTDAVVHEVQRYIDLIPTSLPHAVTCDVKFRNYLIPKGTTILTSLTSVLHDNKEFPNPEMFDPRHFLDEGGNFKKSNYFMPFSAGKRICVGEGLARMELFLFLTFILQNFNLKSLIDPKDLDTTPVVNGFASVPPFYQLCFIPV
% is set by controls: 0 for no effect and ±100 for the full control effect.

| SMILES | AC50 | activity, negative = inhibition |
| --- | --- | --- |
| CCNc1ncc2ncc(=O)n(C[C@H]3CCCO3)c2n1 |  | 13.9% (inactive) |
| Cc1oc(-c2ccccc2)cc1C(=O)Nc1ccc(N(C)C)cc1 | 5.62 µM (active) |  |
| N[C@@H](C(=O)O)c1ccc(P(=O)(O)O)cc1 | 15.8 µM (active) |  |
| COc1c(O[C@H]2O[C@@H](CO)[C@@H](O)[C@@H](O)[C@@H]2O)cc2c(c1OC)-c1ccc(SC)c(=O)cc1[C@H](NC(C)=O)CC2 |  | -33.1% [at 25.6 µM] (inactive) |
| COCCN1C(=O)C(=O)/C(=C(/O)c2cccc(OC)c2)C1c1ccco1 (stereo unspecified) |  | -15.3% (inactive) |
| CCOc1ccc(OCc2ccc(C(=O)N3CCc4ccccc4C3)o2)cc1 | 5.62 µM (active) |  |
| CN1CCN(/C=N/C2=C(C#N)C(c3ccccc3)C3=C(CC(C)(C)CC3=O)O2)CC1 (stereo unspecified) | 20 µM (active) |  |
| COc1cccc(Nc2nc(-c3ccc(O)cc3)cs2)c1 | 2.51 µM (active) |  |
| O=C(c1cc(C(F)(F)F)cc(C(F)(F)F)c1)N1CCC2(CC1)CN(c1ccncc1)C2 |  | -19.3% (inactive) |
| C[C@@H](C(=O)NCCc1c[nH]c2ccccc12)[C@H]1C[C@]1(C)[C@H](NC(=O)OCc1ccccc1)c1ccccc1 | 2.51 µM (active) |  |
| CCOC(=O)CCN1C(=O)[C@H]2[C@@H]3[C@H](O)[C@H](O)CC(=O)[C@H]3CC[C@H]2C1=O |  | -31.9% [at 11.4 µM] (inactive) |
| COc1ccc2cc(C)c3nnc(SCC(=O)Nc4nc(-c5ccccc5)cs4)n3c2c1 | 5.01 µM (active) |  |
| CC(C)CN1CC2(CCN(C(=O)c3cccc(F)c3)CC2)C1 |  | 19.3% (inactive) |
| Cc1csc(NC(=O)Cc2c[nH]c3ccccc23)n1 | 7.08 µM (active) |  |
| C#CCCCO/N=C1/[C@H]2O[C@@H]2[C@@H](O)[C@H]2[C@H]1CCn1c(=O)n([C@@H](CC)c3ccccc3)c(=O)n12 |  | -6.75% [at 11.4 µM] (inactive) |
| COC(=O)c1ccc(-n2cncn2)c(F)c1 | 7.08 µM (active) |  |
| O=C(N/N=C\c1ccc(Sc2ccccn2)o1)c1cccc(Br)c1 | 2.51 µM (active) |  |
| O=C(NC1(C(F)(F)F)C(=O)Nc2c1c(=O)[nH]c(=O)n2-c1ccc(F)cc1)c1cccnc1 (stereo unspecified) | inactive |  |
| COc1ccc(C(=O)N2CCC[C@@]3(CCN(c4cccc(-c5ccccc5)c4)C3)C2)cc1 | 7.94 µM (active) |  |

| SMILES | AC50 | activity, negative = inhibition |
| --- | --- | --- |
| CN(C)CCC[C@@]1(c2ccc(F)cc2)OCc2cc(C#N)ccc21 | inactive and 3.16 µM (active) |  |
| C=CCN(CC=C)C(=O)C(=O)c1cc(C)n(-c2ccc([N+](=O)[O-])cc2)c1C | 0.126 µM (active) |  |
| CN(C)S(=O)(=O)Oc1ccsc1C(=O)Nc1ccc(Cl)cc1 | 0.891 µM (active) |  |
| Cc1ccc(CSc2nnc3c(n2)OC2(Nc4ccccc4-3)C(=O)Nc3ccc(F)cc32)cc1 (stereo unspecified) | 10 µM (active) |  |
| CC1=CC=CN2CC(O)CN=C12 (stereo unspecified) |  | 28.9% (inactive) |
| Cc1ccccc1CS(=O)(=O)Cc1ccc(C(=O)NCc2cccnc2)o1 | 3.55 µM (active) |  |
| O=C(CSc1nc(-c2ccccc2)nc2ccccc12)Nc1nccs1 |  | -22.4% (inactive) |
| CCOC(=O)c1c(CC(C)C)csc1NC=O | 14.1 µM (active) |  |
| C=CC1=C(C)C2=Cc3c(C=C)c(C)c4[n]3[Sn+2][n]3c(c(C)c(CCC(=O)O)c3=CC3=NC(=C4)C(C)=C3CCC(=O)O)=CC1=N2 |  | -26% (inactive) |
| Cc1nc2cnc(N3CCOCC3)nc2n(Cc2cccs2)c1=O | inactive |  |
| CS(=O)(=O)N1CCC2(CCCN(C(=O)Nc3cccc(F)c3)C2)CC1 |  | -44.5% (inactive) |
| COc1ccc(Oc2c(C=O)c3ccccc3n2C)cc1 | 2.82 µM (active) |  |
| NC(Cc1ccccc1)=NCC(=O)O |  | 18.2% [at 11.4 µM] (inactive) |
| CCNc1ccc(Br)cc(C(=O)/C=C/c2ccc3c(c2)OCO3)c1=O | 3.98 µM (active) |  |
| O=c1cnc2cnc(N3CCOCC3)nc2n1C[C@H]1CCCO1 |  | 32.5% (inactive) |
| CCOc1ccccc1CNCCN1CCOCC1 |  | 6.81% (inactive) |
| COc1ccc(CCNC(=O)C2CCN(S(=O)(=O)N3CC(C)CC(C)C3)CC2)cc1OC (stereo unspecified) | 14.1 µM (active) |  |
| Nc1ccc(-c2ccc(Nc3cc(S(=O)(=O)O)c(N)c4c3C(=O)c3ccccc3C4=O)cc2)c(S(=O)(=O)O)c1 |  | -36% [at 11.4 µM] (inactive) |
| C[C@@H]1/C=C\CC(=O)OC[C@H]2O[C@@H](C=C[C@@H]2O)[C@H](C)/C=C\CC(=O)OC[C@H]2O[C@H]1C=C[C@@H]2O |  | -20.1% [at 11.4 µM] (inactive) |

| SMILES | AC50 | activity, negative = inhibition |
| --- | --- | --- |
| COCCn1c(=O)c(-c2ccc(Cl)cc2)nc2cnc(N(C)C)nc21 |  | 6.88% (inactive) |
| COC(=O)C1CSC(C(=O)OC)N1C(=O)Nc1c(C)cccc1C (stereo unspecified) | 7.94 µM (active) |  |
| CCCCC#Cc1ccccc1CC(=O)Nc1ccccc1 | 0.794 µM (active) |  |
| O=C(c1cnccn1)N1CCC[C@@]2(CCN(c3ccncc3)C2)C1 |  | 3.85% (inactive) |
| Cc1cc(NC(=S)NC(=O)CC(C)C)ccc1Br | 3.55 µM (active) |  |
| CN1CCN(c2ncc3nc(-c4ccc(Cl)cc4)c(=O)n(C4CC4)c3n2)CC1 | inactive |  |
| COCCNC(=O)c1onc(CSc2ccc(Cl)cc2)c1C(=O)O | 3.55 µM (active) |  |
| CCOC(=O)CCCN |  | 31.2% [at 11.4 µM] (inactive) |
| COc1cccc(-c2cncnc2NCc2cccs2)c1 | 0.631 µM (active) |  |
| COc1ccc(S(=O)(=O)N2CCN(CC(=O)Nc3cc(OC)cc(OC)c3)CC2)cc1 | 14.1 µM (active) |  |
| CCCCC1(C)OC(=O)C(=Cc2ccc(N(CC)CC)cc2)C(=O)O1 (stereo unspecified) | 10 µM (active) |  |
| CN(C)c1ncc2ncc(=O)n(CCC#N)c2n1 |  | -36.6% (inactive) |
| CCCN1C(=O)/C(=C/c2ccc(C)s2)SC1=Nc1ccc(OC)cc1 | 11.2 µM (active) |  |
| CO[C@H]1COC(=O)C/C=C\[C@H](C)[C@@H](OC)COC(=O)[C@@H](C)COC(=O)C/C=C\[C@@H]1C |  | -29.5% [at 11.4 µM] (inactive) |
| CCOC(=O)c1c(C)c(C)n2c1NC(=O)C2 |  | 1.54% [at 11.4 µM] (inactive) |
| CCN(CC)CCOC(=O)C1(c2ccc([N+](=O)[O-])cc2)CCCC1 |  | -32.9% (inactive) |
| CN(C)CCN1C(=O)C(O)=C(C(=O)c2cc3ccccc3o2)C1c1ccccn1 (stereo unspecified) |  | -7.42% (inactive) |
| COc1ccc(-n2c(=O)c(-c3ccccc3)nc3cnc(N4CCNCC4)nc32)cc1 |  | -16.4% (inactive) |
